According to PubChem BioAssay:
Values joined by “and” are separate entries in the source; they are usually repeats but may differ in a detail not shown here. Equal entries are not always repeated. For some of these results: Potency and affinity values are given separately. Active and inactive are the calls of the source.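 Rule for the calls, unless noted: active = compounds whose cell count with miR-34 switched on is under 0.7 times the count with it off; inactive = the rest.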

How the values were obtained:
[1] = polyglutamine-triggered caspase-3 activation inhibitors, cell-based (AID 1583); conditions: polyglutamine-induced caspase-3 activation, cell assay; stronger effect = higher value;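 tested at 10 µM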
[2] = suppressors of polyQ aggregation in yeast, 75Q-TubU reporter (AID 1593); conditions: Yeast 75Q polyglutamine aggregation reporter
[3] = rescue of polyQ-huntingtin neuronal dysfunction in worms, whole organism, C. elegans mechanosensory neurons, N-terminal huntingtin (AID 1599); conditions: touch response, stronger effect = higher value
[4] = inhibitors of mitochondrial cytochrome c release, biochemical, purified mitochondria (AID 1603); conditions: stronger effect = lower value;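 note: mouse liver mitochondria challenged with calcium chloride; signal normalized to the plate average as 100%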
[5] = inhibitors of polyQ protein aggregation (AID 1604); conditions: polyglutamine-induced protein aggregation inhibition assay; stronger effect = higher value; tested at 2.5 µM
[6] = enhancers of glutamate uptake in motor neurons, MN-1 cell line (AID 1612); conditions: MN-1 motor neuron cells, stronger effect = higher value;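 note: tested at 1 µM final; 0% = mean of DMSO vehicle wells on each plate; positive means more glutamate uptake than control and negative means less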
[7] = reducers of polyQ inclusions in PC12 cells, cell-based, NGF-treated PC12, GFPQ80 (AID 1614); conditions: PC12 NGF-treated GFP-polyQ80 inclusion reduction;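 note: lower means fewer inclusions and 0 means no inclusions at all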
[8] = suppressors of polyglutamine aggregation in yeast, 75Q-TubH (AID 1616); conditions: S. cerevisiae 75Q-TubH polyglutamine aggregation suppression; stronger effect = higher value
[9] = circadian clock period modulators, cell-based, LOPAC library, luminescence reporter (AID 2774; call rule not given here;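 note: values are relative to mean of DMSO wells on each plate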); conditions: circadian reporter cells, at 7 µM, actives lie on both sides
[10] = hESC survival regulators, cell-based (AID 493140; call rule not given here;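 note: cells exposed to compounds for four days before counting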); conditions: human embryonic stem cell survival screen; stronger effect = higher value
[11] = liver-stage malaria parasite growth inhibition, primary screen, cell-based, HepG2, luciferase luminescence, HepG2 viability (AID 624349; in the data active = parasite load remaining mostly below about 12%, no sharp cut-off; inactive = mostly above about 10%;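 note: 100% = mean of DMSO negative control wells on the same plate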); conditions: P. berghei liver stage in HepG2, luciferase luminescence, concentration not given here; parasite load remaining: stronger effect = lower value; viability: measured here: HepG2 viability without parasites
[12] = target: 6-phosphogluconate dehydrogenase, decarboxylating (Homo sapiens) (UniProt P52209); assay: 6PGD enzyme inhibitors, primary screen, biochemical, human, recombinant enzyme, NADPH absorbance (AID 1159550;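 active = at least 20% inhibition of 6-phosphogluconate dehydrogenase activity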); conditions: recombinant 6PGD, NADPH absorbance 341 nm; at 10 µM; stronger effect = higher value
[13] = differential killing of epithelial or mesenchymal cells, primary screen, imaging, PC-3E GFP, TEM4-18 mCherry, co-culture (AID 1345086;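 active = compounds killing one labelled cell type while sparing the other, by normalised counts and ratio limits, not self-fluorescent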;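 for all read-outs here: cells exposed to compound for 72 h before imaging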;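 for red/green cell ratio (normalised): normalised mesenchymal count divided by normalised epithelial count so high means epithelial killing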); conditions: imaging cell counts, at 1 µM; for red/green cell ratio (normalised): actives lie on both sides, counts scaled to control wells, 1 = unselective
[14] = sensitizers of A549 cells to miR-34 induction, primary screen, imaging, A549 dox-inducible miR-34, nuclei and caspase counts (AID 1347080); conditions: A549 miR-34 inducible, Hoechst nuclei count, 48 h
[15] = phospholipid biosynthesis inhibitors in animal cells, primary screen, cell-based, LOPAC library, screen 4 (AID 1347384; call rule not given here); conditions: phospholipid biosynthesis inhibition screen, at 10 µM
[16] = viability rescue of complex I mutant cybrids, primary screen, cell-based, galactose medium, ATP luminescence (AID 1645843;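 active = z-score of at least 1.8 in each of two replicates, scored against plate mean and spread of sample wells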;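 note: positive z means more ATP and so rescue of galactose-driven cybrid death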); conditions: complex I mutant cybrid cells, 72 h, stronger effect = higher value
[17] = survival rescue of mitochondrial mutant cells in low glucose, primary screen, MELAS cybrids, Rieske KO mouse fibroblasts, CellTiter-Glo (AID 1508586;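 active = mean z-score across replicates of 1.96 or higher in either the MELAS or the Rieske mutant cell line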;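 note: z relative to plate mean and SD of compound and empty wells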)
[18] = target: Mitogen-activated protein kinase 7 (Homo sapiens) (UniProt Q13164); assay: ERK5 transactivation activators in reporter cells, primary screen, cell-based, HTS (AID 1508626;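 active = luciferase signal above three times the same-plate solvent-only control wells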;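 note: luciferase driven by Gal4-ERK5 fusion binding five Gal4 sites before minimal TATA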); conditions: HeLa Gal4-ERK5 transactivation, 18 h, at 5 µM, stronger effect = higher value
[19] = target: NAD(+) hydrolase SARM1 (Homo sapiens) (UniProt Q6SZW1); assay: SARM1 TIR NADase inhibitors, cell lysate, NAD-Glo luminescence (AID 1508614;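 active = compound whose remaining NAD level is above about 45 nM, limit read from the data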;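 note: higher remaining NAD means stronger inhibition of SARM1 NADase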); conditions: SAM-TIR HEK293T lysate NADase, at 1 µM, stronger effect = higher value
[20] = measured here: epithelial PC-3E GFP cell survival
[21] = measured here: mesenchymal TEM4-18 mCherry cell survival
[22] = stronger effect = lower value, cell number ratio, induced over uninduced
[23] = measured here: relative caspase fold change +Dox/-Dox
[24] = measured here: total cells with miR-34 induction, stronger effect = lower value
[25] = measured here: total cells without miR-34 induction
[26] = MELAS cybrid survival, CellTiter-Glo 48 h, stronger effect = higher value
[27] = Rieske KO mouse fibroblast survival, CellTiter-Glo 72 h

Sequence of 6-phosphogluconate dehydrogenase, decarboxylating (Homo sapiens) (P52209 whole entry, looked up): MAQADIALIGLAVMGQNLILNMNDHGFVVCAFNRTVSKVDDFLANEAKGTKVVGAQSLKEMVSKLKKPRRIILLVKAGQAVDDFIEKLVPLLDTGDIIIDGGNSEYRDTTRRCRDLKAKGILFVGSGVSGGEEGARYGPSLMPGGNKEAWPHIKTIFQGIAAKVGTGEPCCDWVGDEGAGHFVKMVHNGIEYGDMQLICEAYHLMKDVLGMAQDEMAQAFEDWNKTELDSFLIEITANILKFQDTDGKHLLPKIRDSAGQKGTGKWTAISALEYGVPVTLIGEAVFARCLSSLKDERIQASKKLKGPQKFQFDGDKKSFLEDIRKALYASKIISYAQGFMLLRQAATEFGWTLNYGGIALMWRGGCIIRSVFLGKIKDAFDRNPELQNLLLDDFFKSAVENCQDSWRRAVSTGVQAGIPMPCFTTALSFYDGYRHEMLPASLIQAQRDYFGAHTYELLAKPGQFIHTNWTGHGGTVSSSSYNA
Sequence of Mitogen-activated protein kinase 7 (Homo sapiens) (Q13164 whole entry, looked up, the tested form may be a part): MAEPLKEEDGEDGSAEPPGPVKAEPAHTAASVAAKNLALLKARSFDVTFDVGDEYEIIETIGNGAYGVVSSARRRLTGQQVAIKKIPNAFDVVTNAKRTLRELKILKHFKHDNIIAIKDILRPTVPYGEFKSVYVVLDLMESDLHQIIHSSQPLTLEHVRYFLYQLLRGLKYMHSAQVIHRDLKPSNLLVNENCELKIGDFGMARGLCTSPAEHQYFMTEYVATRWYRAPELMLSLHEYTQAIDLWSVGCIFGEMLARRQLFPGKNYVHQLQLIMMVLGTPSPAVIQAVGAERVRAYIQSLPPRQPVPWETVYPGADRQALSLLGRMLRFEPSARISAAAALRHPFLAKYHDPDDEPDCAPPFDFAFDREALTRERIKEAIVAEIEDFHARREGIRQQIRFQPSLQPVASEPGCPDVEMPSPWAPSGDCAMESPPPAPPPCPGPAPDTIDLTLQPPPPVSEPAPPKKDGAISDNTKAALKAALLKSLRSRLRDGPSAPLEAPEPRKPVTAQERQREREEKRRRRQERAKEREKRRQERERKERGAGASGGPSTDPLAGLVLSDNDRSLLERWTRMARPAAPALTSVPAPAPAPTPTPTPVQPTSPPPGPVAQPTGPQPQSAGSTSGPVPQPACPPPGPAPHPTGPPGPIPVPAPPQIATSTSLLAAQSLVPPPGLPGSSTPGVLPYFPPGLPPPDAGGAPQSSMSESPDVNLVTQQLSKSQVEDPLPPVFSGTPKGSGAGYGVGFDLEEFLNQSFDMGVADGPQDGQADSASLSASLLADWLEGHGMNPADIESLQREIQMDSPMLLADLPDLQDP
Sequence of NAD(+) hydrolase SARM1 (Homo sapiens) (Q6SZW1 whole entry, looked up): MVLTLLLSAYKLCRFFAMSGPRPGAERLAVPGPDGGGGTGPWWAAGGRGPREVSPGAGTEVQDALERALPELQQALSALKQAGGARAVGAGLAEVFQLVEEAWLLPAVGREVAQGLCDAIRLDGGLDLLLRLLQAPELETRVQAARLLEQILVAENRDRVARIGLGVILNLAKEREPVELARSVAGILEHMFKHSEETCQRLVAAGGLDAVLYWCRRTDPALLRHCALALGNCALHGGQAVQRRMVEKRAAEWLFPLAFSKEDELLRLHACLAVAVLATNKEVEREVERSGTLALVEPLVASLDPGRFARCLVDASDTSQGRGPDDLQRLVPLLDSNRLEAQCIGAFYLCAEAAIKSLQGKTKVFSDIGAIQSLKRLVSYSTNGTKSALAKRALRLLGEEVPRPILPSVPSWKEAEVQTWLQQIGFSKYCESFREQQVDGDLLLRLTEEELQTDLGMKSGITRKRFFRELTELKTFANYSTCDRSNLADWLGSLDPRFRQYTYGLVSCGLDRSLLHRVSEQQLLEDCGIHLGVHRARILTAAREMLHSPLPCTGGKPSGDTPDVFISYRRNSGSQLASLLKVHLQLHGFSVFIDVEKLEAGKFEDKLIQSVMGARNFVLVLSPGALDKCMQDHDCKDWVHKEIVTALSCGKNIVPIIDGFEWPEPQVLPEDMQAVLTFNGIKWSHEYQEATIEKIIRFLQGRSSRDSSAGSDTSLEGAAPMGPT

Q: Which inhibition [1] does the source give for `COC(=O)[C@H]1[C@H]2C[C@H]3c4[nH]c5ccccc5c4CCN3C[C@H]2CC[C@@H]1O` here?
A: -11.7%

Q: And the score [2]?
A: 2.01

Q: And the rescue above control [3]?
A: 16.2

Q: What about the cytochrome c release ratio [4] of the same compound?
A: 1.18

Q: What about the inhibition of aggregation [5] of the same compound?
A: 75.9%

Q: And the glutamate uptake change [6]?
A: 41.8%

Q: What about the inclusion score [7] of the same compound?
A: 2

Q: And the aggregation suppression score [8]?
A: 1.4

Q: And the period change [9]?
A: 0.015 h (inactive)

Q: And the survival [10]?
A: 5.58 (inactive)

Q: What about the parasite load remaining [11] of the same compound?
A: 79.9% (inactive) and 65.8% (inactive)

Q: And the viability [11]?
A: 101% and 78.6%

Q: And the inhibition [12]?
A: -0.247% (inactive)

Q: What about the red/green cell ratio (normalised) [13] of the same compound?
A: 1.04 (inactive)

Q: And the normalised cell number [13, 20]?
A: 0.93

Q: What about the normalised cell number [13, 21] of the same compound?
A: 0.97

Q: What about the fold change [14, 22] of the same compound?
A: 0.977 (inactive) and 0.857 (inactive)

Q: What about the fold change [14, 23] of the same compound?
A: 0.889 and 1.48

Q: What about the cell count [14, 24] of the same compound?
A: 10000 and 9150

Q: And the cell count [14, 25]?
A: 10300 and 10700

Q: What about the outcome [15] of the same compound?
A: inactive

Q: What about the z-score [16] of the same compound?
A: 0.115 (inactive)

Q: Which results are given for `OCc1c[nH]c2ccccc12`?
A: inhibition [12]: 14.9% (inactive); red/green cell ratio (normalised) [13]: 0.93 (inactive); normalised cell number [13, 20]: 0.91; normalised cell number [13, 21]: 0.84; fold change [14, 22]: 0.978 (inactive); fold change [14, 23]: 0.867; cell count [14, 24]: 8210; cell count [14, 25]: 8390; z-score [17, 26]: -0.392 (inactive); z-score [17, 27]: -0.0559; luciferase signal [18]: 88 AU (inactive)

Q: Which period change [9] does the source give for `NC1(C(=O)O)CC1` here?
A: -0.01 h (inactive)

Q: What about the inhibition [12] of the same compound?
A: -3.72% (inactive)

Q: And the red/green cell ratio (normalised) [13]?
A: 0.8 (inactive)

Q: What about the normalised cell number [13, 20] of the same compound?
A: 1.07

Q: What about the normalised cell number [13, 21] of the same compound?
A: 0.86

Q: And the fold change [14, 22]?
A: 0.945 (inactive)

Q: What about the fold change [14, 23] of the same compound?
A: 1.33

Q: What about the cell count [14, 24] of the same compound?
A: 9670

Q: And the cell count [14, 25]?
A: 10200

Q: What about the outcome [15] of the same compound?
A: inactive

Q: And the luciferase signal [18]?
A: 60 AU (inactive)

Q: And the z-score [16]?
A: 0.575 (inactive)

Q: With `C[N+](C)(C)CC(O)CC(=O)O` (centres undefined) as the compound, how does the inhibition [1] read?
A: 0.15%

Q: And the score [2]?
A: 1.34

Q: And the rescue above control [3]?
A: -5.96

Q: What about the cytochrome c release ratio [4] of the same compound?
A: 0.99

Q: And the inhibition of aggregation [5]?
A: 88.8%

Q: What about the glutamate uptake change [6] of the same compound?
A: -5.62%

Q: And the inclusion score [7]?
A: 2

Q: What about the aggregation suppression score [8] of the same compound?
A: 1.39

Q: And the parasite load remaining [11]?
A: 33.4% (inactive)

Q: What about the viability [11] of the same compound?
A: 63.9%

Q: What about the inhibition [12] of the same compound?
A: -11.2% (inactive)

Q: And the red/green cell ratio (normalised) [13]?
A: 0.84 (inactive)

Q: What about the normalised cell number [13, 20] of the same compound?
A: 0.96

Q: And the normalised cell number [13, 21]?
A: 0.81

Q: And the fold change [14, 22]?
A: 0.835 (inactive)

Q: And the fold change [14, 23]?
A: 0.677

Q: And the cell count [14, 24]?
A: 6370

Q: And the cell count [14, 25]?
A: 7640

Q: What about the z-score [17, 26] of the same compound?
A: -0.35 (inactive)

Q: And the z-score [17, 27]?
A: -0.217

Q: What about the luciferase signal [18] of the same compound?
A: 24 AU (inactive)

Q: What does the source list for `CC(=O)Oc1ccccc1C(=O)Oc1ccccc1C(=O)O`?
A: survival [10]: 16.8 (inactive); parasite load remaining [11]: 36.8% (inactive) and 92.5% (inactive); viability [11]: 53.8% and 90.5%; inhibition [12]: 14.2% (inactive); red/green cell ratio (normalised) [13]: 1.07 (inactive); normalised cell number [13, 20]: 0.97; normalised cell number [13, 21]: 1.04; fold change [14, 22]: 0.938 (inactive); fold change [14, 23]: 0.828; cell count [14, 24]: 8700; cell count [14, 25]: 9270; z-score [17, 26]: -0.224 (inactive); z-score [17, 27]: 0.071; luciferase signal [18]: 48 AU (inactive)

Q: Which parasite load remaining [11] does the source give for `Nc1nc(/C(=C/CC(=O)O)C(=O)N[C@@H]2C(=O)N3C(C(=O)O)=CCS[C@H]23)cs1` here?
A: 145% (inactive) and 53% (inactive)

Q: And the viability [11]?
A: 95.5% and 96.5%

Q: And the inhibition [12]?
A: -3.19% (inactive)

Q: And the red/green cell ratio (normalised) [13]?
A: 1.05 (inactive)

Q: What about the normalised cell number [13, 20] of the same compound?
A: 0.96

Q: And the normalised cell number [13, 21]?
A: 1

Q: What about the fold change [14, 22] of the same compound?
A: 0.926 (inactive)

Q: What about the fold change [14, 23] of the same compound?
A: 1.29

Q: What about the cell count [14, 24] of the same compound?
A: 12000

Q: And the cell count [14, 25]?
A: 13000

Q: And the z-score [17, 26]?
A: -0.448 (inactive)

Q: And the z-score [17, 27]?
A: -1.4

Q: What about the remaining NAD [19] of the same compound?
A: 10 nM (inactive)

Q: And the luciferase signal [18]?
A: 40 AU (inactive)
